The structures appear in SMILES notation. Records with an inconclusive call do not appear. A number with no mark means an inactive call. Calls follow the shape of the dose curve; as a rule, active = well fitted cell-killing curve with a large enough effect in the repeat runs; inconclusive = weak or mixed curves, or effect the other way; inactive = flat fitted curve, though single readings scatter.
% is scaled to controls: 0 for no effect and ±100 for the full control effect.

A short description of this assay: qHTS assay to identify small molecule antagonists of the estrogen receptor alpha (ER-alpha) signaling pathway using the BG1 cell line in the presence of 0.1 nM 17-beta-estradiol - cell viability counter screen (AID 1259241). Also: nearly all actives have a fitted effect of over 40% in size. Conditions: VM7Luc4E2 (BG1) viability, CellTiter-Fluor protease, 22 h, 0.1 nM estradiol agonist added; series mostly up to 92.4 µM; activity change, negative = cytotoxicity: at the top concentration. Summed up: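 VM7Luc4E2 cells (endogenous full-length ER-alpha, 4xERE-luciferase), cultured 5 days in charcoal-stripped serum, exposed to compounds with 0.1 nM 17beta-estradiol (final) for 22 hr at 37C. Viability read in same wells as live-cell protease fluorescence after 30 min.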
As to `OCCCCC(O)CO` (stereo unspecified), the “activity change, negative = cytotoxicity” value was 3.62%. As to `Cc1cccc2nccnc12`, the “activity change, negative = cytotoxicity” value was -2.66%. Regarding `CN(C)C(=O)CNC(=O)Cc1ccccc1`, the “activity change, negative = cytotoxicity” value was -1.52% [at 42.5 µM].

As for `CN(CCOc1ccc(NS(C)(=O)=O)cc1)CCc1ccc(NS(C)(=O)=O)cc1`, the “activity change, negative = cytotoxicity” value was -4% [at 42.5 µM].

For the molecule `C=CC(OCC)OCC`, the “activity change, negative = cytotoxicity” value was 13.1%. `CCCCCCCCSCC`: the “activity change, negative = cytotoxicity” value was 1.89%. Next, `Cc1[nH]cnc1-c1ccc(Cl)cc1`: -1.62% [at 42.5 µM]; `c1ccc2c(c1)ccc1c3ccccc3ccc21`: 2.39% [at 42.5 µM].

Regarding `NS(=O)(=O)c1cc2c(cc1Cl)CN(C1CCCCC1)C2=O`, the “activity change, negative = cytotoxicity” value is -0.0848% [at 42.5 µM]. Then `Oc1cn2c(n1)Nc1ccc(Cl)c(Cl)c1C2`, with 0.999% [at 19 µM]; and `CCOC(=O)c1ncn2c1CN(C)C(=O)c1cc(F)ccc1-2`, with -1.15% [at 42.5 µM]. Then `CN1C(C)(C)CCCC1(C)C`, with 6.94% [at 42.5 µM]. Next, `CC(C)(C)c1cc(CCC(=O)NN)cc(C(C)(C)C)c1O`: -3.04%.

Turning to `C[Si](C)=O`, the activity change, negative = cytotoxicity is -11.4% [at 8.39 µM]. Then `CCc1ccc(C=O)cc1`, with 2.08%; and `CC(=O)OC(C)OC(=O)C(C)c1ccc(-c2ccccc2)c(F)c1` (stereo unspecified), with 9.38% [at 42.5 µM]; and `COP(=O)(OC)OC(c1ccc(Cl)cc1)P(=O)(OC)OC` (stereo unspecified), with 5.06% [at 42.5 µM]. Next, `CCOCCOCCOCC`: 4.59%; `CC1=C(C(=O)O)N2C(=O)[C@@H](NC(=O)[C@H](N)c3ccc(O)cc3)[C@H]2SC1`: 2.47% [at 42.5 µM]; `CC(C)CC(=O)O`: -0.946%. Then `CC(COC(C)(C)C)OCCCO` (stereo unspecified), with -3.05%; and `CC(C)CCCCOC(=O)c1ccccc1C(=O)OCCCCC(C)C`, with -1.13%; and `CC(CO)c1ccccc1` (stereo unspecified), with -4.82%. As to `CC(=O)NCc1c(I)c(NC(C)=O)c(I)c(C(=O)O)c1I`, the “activity change, negative = cytotoxicity” value was -3.31% [at 42.5 µM]. Consider `O=C(OCC(COC(=O)c1cccnc1)(COC(=O)c1cccnc1)COC(=O)c1cccnc1)c1cccnc1`, for which the “activity change, negative = cytotoxicity” value was -8.75% [at 42.5 µM].

With `CCOC(=O)c1ccc(OC(=O)CCCCCN=C(N)N)cc1`, the “activity change, negative = cytotoxicity” value is -0.338% [at 42.5 µM]. Next, `CC(C)(C)c1n[nH]c(=S)n(N)c1=O`: 4.84%. `CC(C)C(=O)OCCc1ccccc1`: the “activity change, negative = cytotoxicity” value was 2.88%. `CC(=O)Nc1ccc(S(=O)(=O)Cl)cc1`: the “activity change, negative = cytotoxicity” value was 6.91%.

Turning to `CCCCOC(=O)c1ccccc1`, the “activity change, negative = cytotoxicity” value is 3.5%. Then `CCCCCCN`, with -17.2%; and `Cc1ccccc1OCC(O)CO` (stereo unspecified), with 0.114% [at 42.5 µM]; and `COC(=O)C1CC(=O)C(C(=O)OC)CC1=O` (stereo unspecified), with 7.13% [at 8.39 µM].

With `BrCc1cccc(Oc2ccccc2)c1`, the “activity change, negative = cytotoxicity” value was -3.61%.

For the molecule `Cc1cccc(OCC(O)CNC(C)(C)C)c1C` (stereo unspecified), the “activity change, negative = cytotoxicity” value was -10.4% [at 42.5 µM]. Then `OCCC(F)(F)C(F)(F)C(F)(F)C(F)(F)C(F)(F)C(F)(F)C(F)(F)C(F)(F)F`, with 3.81%.

The record behind these values is PubChem BioAssay (Tox21).
